EBV LMP1 NFkB: Epstein-Barr LMP1 NF-kappaB reporter inhibition; LMP1-induced NF-kappaB luciferase reporter cells, luminescence; inhibition, % at 12.5 µM; 0.69% of 350,000 active; in the data active = inhibition above about 41%; inconclusive = no clear call, values can overlap the other calls
PAX8 reporter: lowers PAX8-driven luciferase in RMG-I cells. RMG-I TPO-luciferase reporter, SteadyGlo, 24 h. 1.2% of 360,000 active. inhibition, % at 12.6 µM;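 active = mean replicate inhibition at least 60% with every replicate also reaching 60%; inconclusive = only one of the two criteria is met; inactive = mean below 60% and not all replicates reaching 60%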;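 also: luciferase light reporting Pax8 driven TPO promoter activity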
MITF TRPM1 inh: reduces MITF-dependent TRPM1 promoter luciferase signal; 0.83% of 330,000 active; inhibition, % at 12.5 µM; AID 488899; SK-MEL-5 TRPM1 promoter luciferase, 24 h;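 active = mean inhibition across replicates of 60% or more, whatever share of single replicates reaches that level; inconclusive = some that reach 60%, reason not given; inactive = mean inhibition across replicates below 60%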
EWS-Fli inh: inhibitors of EWS/Fli oncoprotein transcriptional activity. inhibition, % at 12.6 µM. A673 NR0B1-luciferase reporter, viability-normalised. 0.67% of 350,000 active. AID 651661;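 active = mean inhibition of at least 50% after viability correction, with every replicate also passing that limit; inconclusive = mean reaches 50% but only one of two replicates passes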;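 also: firefly luciferase signal divided by Alamar Blue viability fluorescence both relative to DMSO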
Shn3 3UTR inh: inhibitors of Schnurri-3 3'UTR reporter in osteoblasts; Clone20 osteoblast Shn3 3'UTR firefly luciferase, 24 h; inhibition, % at 12.5 µM; 0.52% of 360,000 active; AID 588674;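 active = mean inhibition of at least 75% with every replicate also reaching 75%; inconclusive = mean inhibition at least 75% but some replicate below; inactive = mean inhibition below 75%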
LGR2 antag: blocks bursicon-induced cAMP signaling via Drosophila LGR2 | HEK293 LGR2, CRE-luciferase, bursicon-stimulated, 4 h | inhibition, % at 9.99 µM | 0.35% of 380,000 active;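 active = drop in luminescence signal, shown as inhibition above about 50% in the replicate tests, limit read from the data, passing the limit was not always enough; inconclusive = probably only some replicates passing the limit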;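 also: agonist challenge used bursicon conditioned medium at about half maximal strength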
DNA binding: binds DNA displacing acridine orange. shares compounds with EWS-Fli inh. AID 720586. salmon sperm DNA acridine orange fluorescence polarization. AC35, µM (titrated, usually from 68 µM). 2% of 640 active;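 active = fitted curve reaches a 35% signal fall AC35 below twice the sample's top valid tested dose, actives reach about 48 µM in these data; inactive = the rest, including activity in the rising direction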;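 also: lower polarization ratio signals compound binding to DNA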
Of the large screens only hits and unclear results are named; the others gave an inactive call (follow-up assays come after a bar, where shown). An excerpt weighted towards active compounds, which were near 2.2% of everything screened.

Cc1[nH][nH]c(=O)c1C(c1c(C)[nH][nH]c1=O)c1cn(Cc2ccc(Cl)c(Cl)c2)c2ccccc12	EWS-Fli inh 53.0 | DNA binding inactive
O=[N+]([O-])c1ccc(NN=Cc2ccccc2O)nc1	none
BrC(=C\c1ccccc1)/C=N/n1cnnc1	EBV LMP1 NFkB inconclusive, PAX8 reporter 95.3, MITF TRPM1 inh 82.6, EWS-Fli inh 67.5, LGR2 antag 85.7 | DNA binding inactive
CCC(=O)N1CC2(CN(C(=O)CN3CCOCC3)C2)c2c([nH]c3cc(OC)ccc23)[C@H]1CO	none (no result: EBV LMP1 NFkB, MITF TRPM1 inh, Shn3 3UTR inh)
Cc1[nH]c(=S)sc1Cc1ccc(Cl)c(Cl)c1	EWS-Fli inh 78.9 (no result: EBV LMP1 NFkB, MITF TRPM1 inh, Shn3 3UTR inh) | DNA binding inactive
Cc1ccc(S(=O)(=O)N(C)C[C@H]2OCCCC[C@H](C)Oc3ccc(NS(=O)(=O)c4cn(C)cn4)cc3C(=O)N([C@@H](C)CO)C[C@H]2C)cc1	none (no result: EBV LMP1 NFkB, MITF TRPM1 inh, Shn3 3UTR inh)
CCOc1ccc(N=C2C(=O)Nc3ccc(C)c(Br)c32)cc1	EWS-Fli inh 52.1 | DNA binding inactive
CN1[C@@H]2c3ccc(-c4ccccc4)c(=O)n3C[C@@H]2[C@@H](CO)[C@@H]1C(=O)NC1Cc2ccccc2C1	none (no result: EBV LMP1 NFkB, MITF TRPM1 inh, Shn3 3UTR inh)
COC(=O)C1=CN(c2ccc(F)cc2)C(N)=C(C#N)C1c1ccc(-c2ccccc2)cc1 (configuration not stated)	none (no result: EBV LMP1 NFkB, MITF TRPM1 inh, Shn3 3UTR inh)
O=C(NC(=S)NCc1ccc(F)cc1)c1ccccc1	none (no result: PAX8 reporter, EWS-Fli inh)
O=S(=O)(Cc1ccccc1)NCC[C@@H]1CC[C@H](NS(=O)(=O)c2ccccc2)[C@@H](CO)O1	none (no result: EBV LMP1 NFkB, MITF TRPM1 inh, Shn3 3UTR inh)
CN(C)CC(=O)Nc1ccc2c(c1)[C@H]1C[C@H](CC(=O)NC3CCCC3)O[C@H](CO)[C@H]1O2	none (no result: EBV LMP1 NFkB, MITF TRPM1 inh, Shn3 3UTR inh)
O=C1c2ccccc2C(=O)N1CCCCNc1ccccc1	EWS-Fli inh 57.0 | DNA binding inactive
C(=NNc1ccc2ccccc2n1)c1ccccn1	PAX8 reporter 101.7, EWS-Fli inh 84.1, Shn3 3UTR inh 91.8, LGR2 antag 98.9 (no result: EBV LMP1 NFkB, MITF TRPM1 inh) | DNA binding inactive
Oc1ccc(/C=N/NC(=S)Nc2cccnc2)cc1O	none
COC(=O)C1=C(C)N(Cc2cccc(C(F)(F)F)c2)C(=NCc2ccc(OC)cc2)NC1c1cccc(F)c1 (configuration not stated)	PAX8 reporter 98.7, EWS-Fli inh 50.3 (no result: EBV LMP1 NFkB, MITF TRPM1 inh, Shn3 3UTR inh) | DNA binding inactive
COc1ccc2c3c(n(C)c2c1)[C@@H](CO)N(C(=O)CN(C)C)CC31CN(C(=O)C2CCC2)C1	none (no result: EBV LMP1 NFkB, PAX8 reporter, MITF TRPM1 inh, Shn3 3UTR inh)
O=C(NC[C@@H]1N[C@@H](CO)[C@H]1c1ccc(C2=CCCCC2)cc1)c1cccc(F)c1	EWS-Fli inh 59.0 (no result: EBV LMP1 NFkB, MITF TRPM1 inh, Shn3 3UTR inh) | DNA binding inactive
CCS(=O)(=O)NCC[C@H]1CC[C@H](NC(=O)C2CCCC2)[C@@H](CO)O1	none (no result: EBV LMP1 NFkB, MITF TRPM1 inh, Shn3 3UTR inh)
Cc1cccc(-c2ccc([C@@H]3[C@H]4CN(C(=O)CN5CCOCC5)CC(=O)N4[C@H]3CO)cc2)c1	none (no result: EBV LMP1 NFkB, PAX8 reporter, MITF TRPM1 inh, EWS-Fli inh, Shn3 3UTR inh)
Cc1nc2ncccn2c1-c1csc(Nc2ccc(O)cc2)n1	EWS-Fli inh 58.3 | DNA binding inactive
COc1ccc(-c2ccc3c(c2)O[C@@H](CN(C)C)[C@@H](C)CN([C@@H](C)CO)S3(=O)=O)cc1	none (no result: EBV LMP1 NFkB, PAX8 reporter, MITF TRPM1 inh, Shn3 3UTR inh)
Cc1ccc(S(=O)(=O)Nc2ccc3c(c2)CC(=O)N([C@@H](C)CO)C[C@H](C)[C@H](CN(C)Cc2ccc(C(F)(F)F)cc2)O3)cc1	none (no result: EBV LMP1 NFkB, MITF TRPM1 inh, Shn3 3UTR inh)
O=C(Nc1cccc(S(=O)(=O)N2CCCC2)c1)c1ccc(Cl)nc1	EWS-Fli inh 51.1 (no result: PAX8 reporter) | DNA binding inactive
Cc1ccc2c(c1)N(CC(=O)N1CCCCCC1)C(=O)c1cccnc1O2	none
COc1ccc(C=NNc2nc3ccccc3s2)cc1	EBV LMP1 NFkB inconclusive, EWS-Fli inh 65.6, LGR2 antag 77.7 | DNA binding inactive
C(=N\Nc1nc2ccccc2s1)/c1ccccn1	PAX8 reporter 88.0, EWS-Fli inh 79.9, LGR2 antag 103.6 (no result: EBV LMP1 NFkB, MITF TRPM1 inh, Shn3 3UTR inh) | DNA binding inactive
CC1(C)Oc2cc3oc(-c4cc(O)cc(O)c4)cc3cc2CC1O (configuration not stated)	EWS-Fli inh 75.8, LGR2 antag 82.5 (no result: PAX8 reporter) | DNA binding inactive
COC(=O)C1=C(C)N(Cc2ccccc2C(F)(F)F)C(=NCc2ccc(OC)cc2)NC1c1ccc(C(F)(F)F)cc1 (configuration not stated)	EWS-Fli inh 54.9 (no result: EBV LMP1 NFkB, MITF TRPM1 inh, Shn3 3UTR inh) | DNA binding inactive

Assay outcomes (PubChem BioAssay)
